Compound activity deposited in PubChem by National Center for Advancing Translational Sciences (NCATS).
This is a sample that favours compounds with a hit; in the whole collection about 8.9% have one here.
MCF10A rerep: A quantitative high throughput screen for small molecules that induce DNA re-replication in MCF 10a normal breast cells; MCF 10A DNA re-replication, Hoechst nuclear intensity, 48 h; 2.9% of 350,000 active; AID 624296, 2012; Potency, µM (doses to about 46.1 µM), for inactives: at the highest dose activity, positive = re-replication, actives largely listed as activators; also: potency is read from the fitted curve at half-maximal effect; % of control where 0% means no effect; nearly all actives have a fitted effect of over 50% in size
KB-3-1 cytotox: qHTS assay for MDR1-selective chemotherapeutics: Primary screen using the parental adenocarcinoma cell KB-3-1. AID 1347075, 2019. 1.4% of 400,000 active. Potency, µM (doses to about 46.1 µM), hits mostly cytotoxic. KB-3-1 viability, CellTiter-Glo ATP luminescence, 72 h; also: potency is read from the fitted curve at half-maximal effect; % is scaled to controls: 0 for no effect and ±100 for the full control effect; nearly all actives have a fitted effect of over 60% in size
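Luminescent ATP read-out (CellTiter-Glo) measures survival of drug-naive KB-3-1 cells after 72 h compound exposure at 37 °C. Titration series was screened from lowest to highest concentration, with DMSO vehicle plates as background controls.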
D3 antag: qHTS of D3 Dopamine Receptor Antagonist: qHTS; max response, negative = inhibition, %; 2.5% of 360,000 active; AID 652054, 2013; D3R cells, DiscoveRx beta-arrestin luminescence, antagonist mode; stronger effect = lower value; D(3) dopamine receptor (Homo sapiens), P35462; in the data active = max response below about -50%; inconclusive = no clear call, values can overlap the other calls; also: % is scaled to controls: 0 for no effect and ±100 for the full control effect
Target sequence (P35462 whole entry, looked up): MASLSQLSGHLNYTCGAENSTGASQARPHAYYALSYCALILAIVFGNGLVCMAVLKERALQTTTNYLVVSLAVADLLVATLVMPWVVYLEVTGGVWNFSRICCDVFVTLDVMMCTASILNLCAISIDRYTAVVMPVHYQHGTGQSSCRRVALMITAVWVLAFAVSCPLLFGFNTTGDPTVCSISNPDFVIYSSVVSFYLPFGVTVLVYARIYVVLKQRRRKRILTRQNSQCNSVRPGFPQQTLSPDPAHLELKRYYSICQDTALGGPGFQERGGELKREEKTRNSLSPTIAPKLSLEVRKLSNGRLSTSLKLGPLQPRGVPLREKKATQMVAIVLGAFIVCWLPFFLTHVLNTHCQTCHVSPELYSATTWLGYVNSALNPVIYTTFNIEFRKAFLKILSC
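Cells expressing the human receptor were seeded at 1500 cells/well, incubated overnight at 37 degrees C in 5% CO2, then exposed to library compounds with dopamine controls for 90 minutes at 37 degrees C before luminescent detection.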
SW480 rereplic: A quantitative high throughput screen for small molecules that induce DNA re-replication in SW480 colon adenocarcinoma cells | 1.8% of 340,000 active | SW480 DNA re-replication, Hoechst DNA content imaging, 48 h | Potency, µM (series often up to 46.1 µM), for inactives: at the highest dose re-replication activation, actives largely listed as activators; also: potency is read from the fitted curve at half-maximal effect; % of control where 0% means no effect; nearly all actives have a fitted effect of over 55% in size
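First, 250 cells per well were seeded. Next, compound or vehicle (23 nL) was pinned in, plates sat 48 hr at 37 C. Finally Hoechst was added for 40 min before fluorescence scanning.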
KB-V1 MDR tox: qHTS assay for MDR1-selective chemotherapeutics: Primary screen using the drug-selected MDR subline cells KB-V1; KB-V1 MDR cells viability, CellTiter-Glo, 72 h; Potency, µM (highest dose often 46.1 µM), hits mostly cytotoxic; 3.4% of 400,000 active; AID 1347076, 2019; also: potency is read from the fitted curve at half-maximal effect; % is scaled to controls: 0 for no effect and ±100 for the full control effect; nearly all actives have a fitted effect of over 60% in size
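qHTS viability screen in drug-selected KB-V1 MDR cells: 72 h compound treatment at 37 degrees C, ATP luminescence end point.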
D3 ag: qHTS of D3 Dopamine Receptor Agonist: qHTS. D3R DiscoveRx beta-arrestin cells, luminescence, 90 min. max activation, %. 0.58% of 410,000 active; in the data active = max activation above about 30%; also: 0% is about no effect
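Cells at 1500/well, incubated overnight, then treated with pinned compounds (dopamine as control) for 90 min at 37 degrees C. DiscoveRx reagent added for 30 - 60 minutes at room temperature; luminescence read.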
An asterisk follows results filed as active; i = inactive; ? = inconclusive; · = no result shown; [ ] = another dose, or the depositor's remark. Unless noted, calls follow the shape of the dose curve; as a rule, active = well fitted curve in the direction sought with a large enough effect; inconclusive = small, poorly fitted or top-dose-only effect, or another doubt; inactive = no such curve, though single readings can be large; an effect the other way counts as inactive or inconclusive.

SMILES	MCF10A rerep	KB-3-1 cytotox	D3 antag	SW480 rereplic	KB-V1 MDR tox	D3 ag
CCOc1ccc(CCNC(=O)CN2N=C(c3ccccc3)CCC2=O)cc1OCC	·	·	·	·	·	-4.9
COc1cccc(-c2cnc3c(NC=O)cc(-c4ccc(OC)cc4OC)cn23)c1	·	0.206µM*	?	·	?	-16.0
CN(C)c1nc(NC(C)(C)C)nc(SCC(=O)Nc2ccccc2)n1	0.6%	i	3.6	-2.9%	8.2µM*	-0.3
O=C(Nc1ccccc1Cl)c1ccccc1	0.6%	i	2.5	-1.1%	i	3.3
COc1ccc(NC(=O)/C(=C/c2cccs2)NC(=O)c2ccco2)cc1	-31.7%	i	3.7	-1.6%	i	6.5
Cc1ccc(C)c(NC(=O)Cn2c(=O)oc3cc(S(=O)(=O)NCc4ccccc4)ccc32)c1	·	i	·	·	i	2.2
CCN(Cc1ccccc1)C(=O)c1nc(-c2cccc(F)c2)n2c1CCCCC2	·	i	·	·	i	-12.5
Cc1cc(C)cc(NC(=O)C2CCCN(c3nnc(C)c4c(C)n(-c5ccccc5)nc34)C2)c1 (stereo not drawn)	·	i	·	·	i	23.8
CCC1CCCCN1CCN1C(=O)C2C(C(=O)Nc3ccc(OC)cc3)C3C=CC2(O3)C1C(=O)NC1CCCCC1 (stereo not drawn)	9.2µM*	i	-13.4	16.8%	i	-1.7
COc1ccc(S(=O)(=O)Nc2cccc(-c3ccc(N4CCCCCC4)nn3)c2)cc1F	·	i	·	·	i	6.0
Cc1ccnc(NC(=O)c2ccc([N+](=O)[O-])o2)c1	4.11µM*	?	-13.5	5.8µM*	i	-4.5
Cc1ccc(S(=O)(=O)Cn2cnnn2)cc1	-2.6%	i	-78.4*	1.6%	i	-1.1
Cc1nc(N)sc1-c1csc(Nc2cccc(C(=O)O)c2)n1	-5.8%	i	2.6	-4.4%	i	3.0
OC(CNCc1ccc(-c2ccccc2)cc1)c1ccccc1 (stereo not drawn)	18.4µM*	?	23.6	18.4µM*	?	-3.4
COCCCNc1nc(NCc2ccc(C)cc2)c2cnn(C)c2n1	·	i	·	·	i	3.9
COc1cc(/C=C/C(=O)c2ccc(O)cc2)ccc1OCC#N	?	6.51µM*	?	·	18.4µM*	-6.7
COC(=O)N/N=C/c1ccc([N+](=O)[O-])s1	-8.1%	i	?	?	?	-3.4
Cc1ccc(NC(=O)C(Cc2ccccc2)NS(=O)(=O)c2ccc3c(c2)oc(=O)n3C)cc1F (stereo not drawn)	·	i	·	·	i	1.1
CCN1CCN(c2ccc(Nc3ccnc4ccccc34)cc2)CC1	?	?	-2.4	14.6µM*	i	-6.2
NS(=O)(=O)c1ccc(CCNC(=O)COC(=O)c2ccc([N+](=O)[O-])o2)cc1	0.6%	i	8.3	-6.5%	i	-5.5
Cc1nn(-c2ccccc2)c(C)c1/C=N/NC(=O)CSc1nc2ccccc2c(=O)n1-c1ccc(Br)cc1	12.6µM*	?	-6.6	26.6%	23.1µM*	1.2
CCCNc1nc(Nc2ccc(C)cc2)nc(N2CCCC2)n1	?	?	?	7.5%	4.11µM*	-5.4
COc1ccc(CNC(=O)c2cc(-c3cccc(Cl)c3)on2)cc1	·	i	·	·	i	-10.1
COc1cccc(Oc2nc(-c3ccncc3)nc3ccccc23)c1	18.4µM*	?	4.5	-6.2%[9.22 µM]	?	7.6
O=C(N/N=C/c1cc(Cl)ccc1O)C(=O)Nc1ccccc1OC(F)(F)C(F)F	?	?	-2.1	?	?	9.0
SMILES	MCF10A rerep	KB-3-1 cytotox	D3 antag	SW480 rereplic	KB-V1 MDR tox	D3 ag
CC1CCCC(NC(=O)C2COc3ccccc3O2)C1C (stereo not drawn)	11.8%	i	-21.8	-7.0%	13µM*	2.9
CCc1ccc(N2CC(c3nnc(NC(=O)c4ccco4)s3)CC2=O)cc1 (stereo not drawn)	·	i	·	·	i	3.1
Cc1ccc2[nH]c(=O)c(CN(Cc3ccc4c(c3)OCO4)Cc3nnnn3C3CCCC3)cc2c1	?	i	2.7	?	18.4µM*	-5.6
COC(=O)NNC(=S)Nc1cc(OC)ccc1OC	-1.9%	i	-141.2*	?	i	-3.5
COc1ccc(C)cc1NC(=O)c1cc2c(=O)n3cccc(C)c3nc2s1	·	i	·	·	i	-6.1
COc1ccc(CNC(=O)C2CCN(S(=O)(=O)c3c(C)n[nH]c3C)CC2)cc1	-1.7%	i	-14.9	-1.3%	i	-3.8
Cc1ccc(C(C)C)c(OCc2ccc(-c3nnco3)cc2)c1	23.1µM*	i	72.1	9.2%	i	20.9
CSc1nc2nc3c(cn2n1)C(=O)CC(c1ccccc1)C3 (stereo not drawn)	-1.0%	i	17.2	-10.8%	13µM*	3.8
O=C(CCl)N1CCN2C(=O)c3ccccc3C12c1ccc(Cl)cc1 (stereo not drawn)	23.1µM*	?	-29.0	?	?	-1.1
CC1Cc2ccccc2N1C(=O)CSc1nnc(-c2cccc(Cl)c2)o1 (stereo not drawn)	·	i	·	·	i	-12.0
CCn1c(=O)n(-c2ccc(F)c(Cl)c2)c(=O)c2sc3ccccc3c21	·	i	·	·	?	9.0
Cc1nc(N2CCC(C)CC2)c2c(C)c(C(=O)Nc3ccc4c(c3)OCCO4)sc2n1	4.6%	i	33.8	-4.8%	i	1.8
CC(CCCN(C)C)C(Cc1ccccc1)c1ccccc1 (stereo not drawn)	?	i	-69.5*	?	i	-8.7
CCN1CCN(c2nc3c(C)cccn3c(=O)c2/C=C(\C#N)C(=O)NCCCOC)CC1	18.4µM*	i	0.1	20.6µM*	i	5.3
COc1cccc(N2CCN(c3c4c(nc5ncnn35)CCC4)CC2)c1	4.1%	23.1µM*	13.9	-0.9%	?	7.9
COc1cccc2sc(N3CCN(C(=O)CCS(=O)(=O)c4ccc(F)cc4)CC3)nc12	·	·	·	·	·	6.3
Cc1cccc(NS(=O)(=O)c2ccc3c(c2)n(C)c(=O)n3C)c1C	·	·	·	·	·	3.8
O=C(COc1ccccc1C(=O)Nc1ccccc1)Nc1ccccc1-c1ccccc1	·	?	·	·	i	·
CC(C)(C)c1ccc(C(=O)NCCc2csc3nc(-c4ccccc4F)nn23)cc1	·	i	·	·	i	3.1
CC(=O)C(Cc1ccccc1)NC(=O)CCl (stereo not drawn)	13.4%	?	16.2	0.6%	i	5.8
O=C(O)c1ccc(COc2ccccc2/C=C2\NC(=O)N(Cc3ccc(F)cc3)C2=O)cc1	5.0%	i	-18.4	?	i	1.9
